# Test results as given in PubChem BioAssay AID485313 (National Center for Advancing Translational Sciences (NCATS), 2010).
# In all, about 320,000 compounds went through this assay and about 7,600 (2.4%) were called active. Not shown: some 3% with an inconclusive outcome. This is one part of a sample in which actives are shown more often than they occur. A number with no mark means an inactive call. The call rests on the fitted dose curve; in most records, active means well fitted activation curve with a large enough effect; inconclusive means small, poorly fitted or top-dose-only effect; inactive means no such curve, though single readings can be large or run the other way.
# Experiment: qHTS Assay for NPC1 Promoter Activators; further: nearly all actives have a fitted effect of over 60% in size;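 on activation: reporter is driven by a mutant NPC1 promoter; % of control where 0% means no effect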
# Settings: Huh7 NPC1 promoter luciferase reporter, 24 h; series mostly up to 9.22 µM; activation: at the top concentration
# Method in brief: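 Stable NPC1-promoter luciferase Huh7 line; cpd (DMSO) 24 h, 37 °C, 5% CO2; Amplite luciferase reagent 10 min RT; luminescence readout. qHTS format.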
# Potency means the concentration at half of the fitted maximal effect.
Structure (SMILES),activation [%],Potency
NC(=O)CSc1nnc(NC(=O)c2ccc3ccccc3c2)s1,–,3.16 µM (active)
O=[N+]([O-])c1cc(Br)c(O)c(/C=N/Nc2nc3ccccc3s2)c1,-6.54,–
COc1ccc(S(=O)(=O)N(C)C)cc1NC(=O)CSc1ncccn1,-2.73,–
CCCCc1ccc(NC(=S)N2CCCC(CO)C2)cc1 (stereo not drawn),–,1.58 µM (active)
NC(=O)COC(=O)c1sc2cc(F)ccc2c1Cl,-0.631,–
COc1ccc(NC(=O)c2ccc(OC)cc2)cc1,–,1.78 µM (active)
O=C(COC(=O)c1ccccc1)c1ccc2c(c1)OCCO2,–,0.316 µM (active)
O=C(CCc1ccccc1Cl)Nc1ccc(S(=O)(=O)Nc2nccs2)cc1,0.222,–
CC(C)Nc1nnc(SCC(=O)c2c[nH]c3ccccc23)s1,8.11,–
Cc1ccc(SCCC(=O)NC(C(C)C)C(C)C)cc1,-0.84,–
CCCN(C(=O)c1nc2nccc(C)n2n1)c1c(N)n(Cc2ccccc2)c(=O)[nH]c1=O,-1.99,–
CS(=O)(=O)Nc1ccccc1C(=O)OCC(=O)NC1CC1,6.22,–
O=C(NC(Nc1nc2ccc([N+](=O)[O-])cc2s1)(C(F)(F)F)C(F)(F)F)c1ccccc1,-37.5,–
O=S(=O)(NCCCN1CCOCC1)c1ccc(F)c(Cl)c1,-5.25,–
CC(C)Oc1ccc(S(=O)(=O)N2CCOCC2)cc1NC(=O)C1CCCC1,1.15,–
COc1ccc([C@H]2CC(=O)C=C(c3ccc(OC(F)(F)F)cc3)C2)cc1OC,-9.62,–
O=C(OCC(=O)N1CCOCC1)c1ccc2ccccc2c1,15.4,–
CCN(CC)C(CNC(=O)CSc1nnnn1-c1cccc(F)c1)c1ccco1 (stereo not drawn),-0.632,–
COc1ccc(N2C(=O)c3ccccc3NC2c2ccc(OC)c(CN3CCOCC3)c2)cc1 (stereo not drawn),–,2.82 µM (active)
N#Cc1ccccc1S(=O)(=O)N1CCN(C(=O)c2cc(-c3ccccc3)nn2-c2ccccc2)CC1,-2.35,–
O=C(NNC(=O)c1ccco1)Nc1ccccc1,-5.2,–
CC(=O)C[C@@H](O)CC(=O)[C@H]1OC(=O)CCCCCCc2ccccc21,-2.8,–
CCN(CC(=O)Nc1ccccc1C(=O)NC1CC1)Cc1cccs1,-1.35,–

Structure (SMILES),activation [%],Potency
COc1cc(/C=N/O)ccc1OCc1ccc([N+](=O)[O-])cc1,–,2.51 µM (active)
O=C(CSc1nnc(Nc2ccccc2F)s1)NC1CCCC1,4.95,–
NC(=O)NCCCC(=O)O,2.96,–
Cc1cc(C)c(C#N)c(SCC(=O)N(CC(C)C)C2CCS(=O)(=O)C2)n1 (stereo not drawn),-2.59,–
CCCC(=O)N(CCN1CCOCC1)c1nc2ccc(OCC)cc2s1,-1.67,–
COc1ccc(C(=O)OC(C)C(=O)NC2CCCC2)cc1S(=O)(=O)N1CCOCC1 (stereo not drawn),-1.48,–
O=C(Nc1sc2c(c1C(=O)O)CCC2)c1ccccc1F,6.62,–
CC(=O)c1ccc(S(=O)(=O)N2CCC(Oc3ccc(-n4cnnn4)cc3)CC2)cc1,-3.83,–
O=C(Nc1ccc2oc(-c3ccccc3F)nc2c1)c1ccco1,–,1.58 µM (active)
c1ccc(-n2ncc3c2ncn2c(C4CCCCC4)nnc32)cc1,–,3.98 µM (active)
CCCCNC(=O)OC(C)CNC(=O)OC (stereo not drawn),-1.68,–
O=C(CCc1nc2sc3c(c2c(=O)[nH]1)CCCC3)NCC(=O)Nc1ccccc1Br,0.897,–
CCN(CC(=O)Nc1ccc(C)c(S(=O)(=O)N(C)C)c1)Cc1ccccc1,7.28,–
CC(=O)NC12CC3CC(C1)CC(C(=O)N1CCN(C(=O)c4ccco4)CC1)(C3)C2,0.551,–
COc1ccccc1-c1oc2ccccc2c1C#CCCCCO,-1.8,–
CCOc1ccc(S(=O)(=O)NCCC(=O)NCC2CCCO2)cc1 (stereo not drawn),-2.23,–
N/C(=N\OC(=O)c1cc(-c2ccccc2)nc2ccccc12)c1ccncc1,3.57,–
Brc1ccc(-c2csc(N/N=C/c3cccnc3)n2)cc1,3.01,–
Nc1c(C(=O)Nc2ccc3c(c2)OCCO3)nnn1Cc1ccccc1,–,3.16 µM (active)
CCC(=O)NC(=Nc1nc2ccccc2s1)NC(=O)CC,–,1.26 µM (active)
CSCCNC(=O)c1ccc2nc(Cc3ccccc3F)oc2c1,–,2.51 µM (active)
COc1cc(OC)cc(C(=O)OCC(=O)Nc2ccc(F)cc2F)c1,-1.57,–
COc1ccc(OC)c(CN2CCN(C(=O)CNC(=O)c3cc(C)cc(C)c3)CC2)c1,3.16,–

Structure (SMILES),activation [%],Potency
COc1cccc(NC(=O)CN(C)C(=O)/C=C/c2cn(-c3ccccc3)nc2-c2cccs2)c1,-2.2,–
CC1(C)O[C@@H]2[C@H](O1)[C@@H](COS(=O)(=O)O)O[C@H]2n1cnc2c(=O)[nH]cnc21,0.178,–
CS(=O)(=O)N1CCN(c2cccc(Cl)n2)CC1,2.53,–
CCOc1ccc(Nc2nc(Cl)nc(N3CCN(c4ccc(OC)cc4)CC3)n2)cc1,-1.01,–
CN(Cc1ccccc1)C(=O)CSc1nc2ccccc2[nH]1,7.29,–
Nc1ccc(Nc2cc(O)c3ncccc3c2)cc1,-33.9,–
COc1ccc(C(=O)NCc2ccc(Cl)cc2)cc1S(=O)(=O)N1CCCC1,2.43,–
COCCCNC(=O)COc1cc(C)c(Cl)c(C)c1,-1.01,–
Cc1nn2cc(-c3ccc(Cl)cc3)cnc2c1Br,–,2.24 µM (active)
CC(=O)Nc1cccc(C(=O)OCC(=O)c2ccc3c(c2)OCO3)c1,–,0.316 µM (active)
COc1ccc(NC(=S)N2CCc3cc(OC)c(OC)cc3C2)cc1,-3.04,–
CCOC(=O)c1ccc(NC(=S)Nc2cc(C)cc(C)n2)cc1,-5.29,–
COc1cc(C(C)=O)ccc1OC(C)C(=O)Nc1ccc(S(=O)(=O)N2CCCC2)cc1 (stereo not drawn),0.351,–
CCSc1nnc(NC(=O)c2ccc(C)cc2)s1,–,1.12 µM (active)
O=S(=O)(c1ccc(Br)cc1)n1ccc2ccccc21,0.578,–
COc1ccc(/C=N/Nc2nc(-c3ccc(C)cc3)c(C#N)c(=O)[nH]2)cc1,-2.06,–
COC(=O)CSc1nnc(-c2cccnc2)o1,-4.03,–
CCOC(=O)c1cc(-c2ccccc2C)n(Cc2cc(C)no2)n1,0.676,–
COc1ccc(S(=O)(=O)N2CCOCC2)cc1NC(=O)CC1CC2CCC1C2 (stereo not drawn),-1.44,–
Cc1nc(COc2cccc(Cl)c2)sc1C(=O)/C=C/N(C)C,18.5,–
CCOc1nnc(C)c2c(C)n(-c3cccc(Cl)c3)nc12,0.78,–
Cc1ccnc(NC(=O)c2ccco2)n1,1.97,–
